FBPA coupling cs: counter-screen for Giardia aldolase inhibitors: coupling enzyme system. coupling enzyme system counterscreen, AmpLite Red fluorescence. activity change, negative = inhibition, % at 58.2 µM, hits read low. hit rate 0.67% among 290,000. AID 2472; in the data active means activity change below about -30%
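Final compound at 57.5 uM, incubated 10 min at RT with coupling enzyme reagent (glyceraldehyde-3-phosphate), then 20 min with substrate and AmpLite Red detection. Fluorescence read at 525/598 nm; tests interference with the coupling assay, not aldolase inhibition.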
Sfp inh: inhibitors of Bacillus subtilis Sfp phosphopantetheinyl transferase; Potency, µM, inactives show largest response in the series, negative = inhibition, actives largely listed as inhibitors; AID 1490; Q9F4F7; Biochemical Sfp PPTase activity, qHTS; hit rate 3.5% among 310,000;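 further: the enzyme is Sfp with the accession as filed and its product quenches rhodamine fluorescence; potency means the concentration at half of the fitted maximal effect; 0% = enzyme reaction without inhibitor and -100% = no enzyme wells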
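With Hepes-Na pH 7.6 buffer containing 10 mM MgCl2, Sfp (15 nM) modified BHQ-2-YbbR (12.5 uM) using rhodamine-CoA (5 uM). Two reads 30 minutes apart at 525/598 nm yielded each well's rate.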
Tau fibril FP: tau fibrillization inhibition (FP). K18 P301L tau heparin fibrillization, Alexa594 FP, 6 h. Potency, µM (titrated, usually from 57.7 µM), without a hit: top-dose activity, negative = inhibition, hits mostly inhibitors. hit rate 0.39% among 280,000. AID 1468; further: potency means the concentration at half of the fitted maximal effect; nearly all actives have a fitted effect of over 55% in size
Target sequence (P10636 561-689 P618L limits assumed): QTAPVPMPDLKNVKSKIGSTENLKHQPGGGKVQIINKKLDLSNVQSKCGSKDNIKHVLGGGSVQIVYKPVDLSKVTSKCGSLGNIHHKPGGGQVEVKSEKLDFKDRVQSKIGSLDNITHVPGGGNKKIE
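Recombinant K18 P301L […], labeled with Alexa 594 at 0.24 uM over 15 uM unlabeled; heparin inducer 20 uM final; 37 C, 6 hr; FP endpoint.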
Tau ThT inhib: inhibitors of human tau fibril formation, thioflavin T binding. P10636. recombinant tau K18 P301L, heparin-induced fibrillization, ThT fluorescence. Potency, µM (top dose mostly 57.4 µM), inactives show at the top dose activity, negative = inhibition, most hits filed as inhibitors. hit rate 2.1% among 270,000. AID 1460; further: potency means the concentration at half of the fitted maximal effect; nearly all actives have a fitted effect of over 55% in size
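In this qHTS, human K18 P301L tau is incubated with compound and heparin for 6 hr at 37 C, and Thioflavin T fluorescence then reports fibril load.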
Tau fluor cs: counter-screen for tau fibril formation inhibitors. tau K18 P301L (four-repeat tau fragment) Alexa594 fluorescence, heparin fibrillization. Potency, µM (titrated, usually from 57.7 µM), for inactives: at the top dose activity change, negative = decrease. hit rate 0.93% among 280,000. AID 1463; further: potency means the concentration at half of the fitted maximal effect; nearly all actives have a fitted effect of over 55% in size
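Human K18 P301L tau (15 uM unlabeled plus 0.24 uM Alexa 594-labeled, final) in 100 mM sodium acetate pH 7 was mixed with compound and 20 uM heparin and incubated 6 hr at 37 C.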
Active calls of the source: *; ? = inconclusive; . = no result shown; [ ] = dose if it differs, or a comment. Rows were chosen to be rich in hits. Some 5.2% of all compounds tested hit in one or more screens of this group. Unless noted, the call rests on the fitted dose curve; in most records, active means well fitted curve in the direction sought with a large enough effect; inconclusive means small, poorly fitted or top-dose-only effect, or another doubt; inactive means no such curve, though single readings can be large; an effect the other way counts as inactive or inconclusive. Unless noted, on the % scale 0 is the no-effect control and ±100 the full control effect.

SMILES	FBPA coupling cs	Sfp inh	Tau fibril FP	Tau ThT inhib	Tau fluor cs
O=C(Nc1ccccc1)c1cn(-c2ccccc2)nc1-c1ccccc1	.	.	-4%	-1%	-11%
O=C(NNCS(=O)(=O)O)c1ccncc1	.	14%	.	.	.
COc1ccc(OCC(=O)Nc2cc(-c3nc4ccccc4o3)ccc2Cl)cc1	.	.	-1%	-1%	0%
Cc1sc(NC(=O)/C=C/c2ccco2)c(C(=O)OC(C)C)c1C	0	32µM*	?	-12%	-15%
COc1cc(C(=S)N2CCOCC2)cc(OC)c1OC(=O)c1ccc(F)cc1	4	28µM*	.	.	.
CCOC(=O)C(=O)Nc1nccs1	1	-1%	5%	-3%	2%
O=CN/N=C/c1c(O)ccc2ccccc12	-3	12%	-8%	-3%	-9%
COc1ccc(OCc2nnc(NC(=O)Nc3ccc(F)cc3)s2)cc1	-1	-5%	10µM*	6%	-10%
COc1ccc(C(=O)/C=C/c2ccccc2F)c(OC(=O)c2ccc([N+](=O)[O-])cc2)c1	-2	9%	11%	?	?
Cc1ccc2[nH]cc(C(c3ccccc3)c3ccc(Cl)s3)c2c1 (stereo not given)	.	.	?	?	7.9µM*[quencher]
COC(=O)CN1C(=O)CSc2ccc(S(=O)(=O)Nc3ccc(C)c(Cl)c3)cc21	.	.	-11%	-2%	?
C/C(=N\NC(=O)c1cccc(N/N=C(\C)c2ccc([N+](=O)[O-])cc2)c1)c1ccc([N+](=O)[O-])cc1	0	0%	7%	0.5µM*	?
O=C(CCCOc1ccc(Cl)cc1Cl)N/N=C/c1cccc([N+](=O)[O-])c1	-39*	-8%	7%	3%	-1%
CCOc1cc(CNc2ccc(O)cc2)cc(Br)c1OCc1ccccc1	.	.	-1%	?	8.9µM*[quencher]
Cc1ccc(C(=O)N2CCN(c3ccc([N+](=O)[O-])c(NCc4cccnc4)c3)CC2)cc1	4	-15%	10%	13µM*	-8%
COc1ccc(N2CCN(CCCNC(=O)c3cc(Nc4ccccc4OC)nc4ccccc34)CC2)cc1	.	.	-3%	?	8.9µM*[quencher]
COc1ccc(-c2cc(-c3ccccc3)c(C#N)c(SCC(O)CS(=O)(=O)Cc3ccc(Cl)cc3)n2)cc1 (stereo not given)	.	.	?	-6%	?
COc1ccccc1C1CCN(c2ccc(CO)cc2[N+](=O)[O-])CC1	-1	2%	-1%	14µM*	?
Cc1c(Cl)cccc1NC(=O)CC(c1ccc(F)cc1)N1Cc2ccccc2C1=O (stereo not given)	.	.	-5%	-2%	-21%
C/C(=C\c1ccco1)C1C(C#N)=C(N)Oc2n[nH]c(-c3ccc(C)cc3)c21 (stereo not given)	0	?	-10%	-14%	?
CC(=O)N1N=C(c2c(-c3ccccc3)c3cc(Br)ccc3[nH]c2=O)CC1c1ccco1 (stereo not given)	0	40µM*	-7%	?	-23%
COc1ccc(N2C(=O)C(Cl)=C(Oc3cccc(OC)c3)C2=O)cc1	1	8.9µM*	22µM*	14µM*	-19%
O=S(=O)(c1ccc(Br)s1)N1CCN(c2ccc(F)cc2)CC1	0	50µM*	.	.	.
CCCCc1nn2c(=O)cc(COC(=O)c3ccccc3NC(=O)c3cccs3)nc2s1	.	.	0%	12%	5%
CC(C)(C)c1cc(C(=S)N2CCN(CCO)CC2)cc(C(C)(C)C)c1O	-20	3.2µM*	-8%	-9%	6%
SMILES	FBPA coupling cs	Sfp inh	Tau fibril FP	Tau ThT inhib	Tau fluor cs
COc1cc(SC)ccc1C(=O)NCCOc1c(C)cc(C)cc1C	-2	50µM*	-6%	16µM*	-20%
CCN1CCN(Cc2ccc(NC(=O)c3cc(NC(=O)C(=O)c4c[nH]c5ccccc45)cc(OC)c3)cc2C(F)(F)F)CC1	4	50µM*	14µM*	-14%	?
FC(F)(F)c1cccc(NC(=S)NNC(=S)Nc2ccc(Cl)cc2)c1	-2	25µM*	?	.	8.9µM*[quencher]
COc1ccc(NC(=O)Nc2cccc(OCc3cc(=O)n4cccc(C)c4n3)c2)c(OC)c1	.	.	?	?	7.1µM*[quencher]
COC(=O)CSc1nc(-c2cccs2)ccc1C#N	-6	40µM*	0%	?	-19%
O=c1c2ccccc2ncn1Cc1ccc(Cl)c(Cl)c1	0	-12%	.	.	.
Cn1cccc1CC(=O)N/N=C\c1ccccc1	-2	10%	-3%	-6%	-4%
S=C(Nc1ccc2nc(-c3ccccn3)c(-c3ccccn3)nc2c1)N1CCCCCC1	-28	40µM*	-2%	?	-21%
O=S(=O)(Nc1cccc2ncccc12)c1cccs1	-38*	6%	-4%	-19%	-20%
Cc1ccsc1/C=N/Nc1ncnc2nc[nH]c12	-5	50µM*	-2%	10%	9%
CC(C)COc1ccc(C(=O)Nc2cccc(-c3nc4ccccc4[nH]3)c2)cc1	.	.	20µM*	?	7.9µM*[quencher]
CCc1ccc(NC(=O)N2CCN(c3nnc(C)c4c(C)n(-c5ccc(Cl)cc5)nc34)CC2)cc1	.	.	?	-1%	12%
Fc1ccc(Nc2ncncc2-c2ccccc2C(F)(F)F)cc1	-1	79µM*	.	.	.
CCN(CC)CCCNC(=O)CCCn1ncn2c(cc3occc32)c1=O	.	.	-5%	1%	-3%
CCOC(=O)C1=C(CN(CC)Cc2ccccc2)NC(=O)NC1c1ccc(OC(C)C)cc1 (stereo not given)	.	.	10%	-12%	-10%
Cc1ccc(CC(=O)Nc2ccc(F)c([N+](=O)[O-])c2)cc1C	-3	16%	7%	-8%	-29%
O=C(Nc1ccc(OCc2cc(=O)n3c4c(sc3n2)CCCC4)cc1)c1cccc(F)c1	.	.	-9%	?	-14%
CCOC(=O)C1=C(c2ccccc2)N=c2s/c(=C\c3ccco3)c(=O)n2C1c1cccs1 (stereo not given)	-2	50µM*	?	?	?
Cc1ccc(Cl)cc1NC(=O)N1CCc2cc(S(=O)(=O)N3CCC(C)CC3)ccc21	.	.	-14%	2%	-7%
Cc1cccn2c(=O)c3cc(C(=O)NC4CCCC4)c(=N)n(Cc4ccc(F)cc4)c3nc12	-5	?	.	.	.
O=C(/C=C/c1ccco1)N1CCN(c2ncccn2)CC1	-1	?	-7%	-19%	-8%
O=C(/C=C\c1ccc2c(c1)OCO2)NC1CC(=O)N(c2ccc(F)cc2)C1 (stereo not given)	.	.	-4%	-2%	-3%
COc1cc(/C=N/Nc2nc3ccccc3[nH]c2=O)ccc1O	0	0%	-1%	?	-29%
CCOc1ccc(NC(=S)N(CCc2ccncc2)C(C)C)cc1	2	50µM*	-2%	-16%	-17%
